According to PubChem BioAssay AID624256 (NMMLSC, 2012):
Screen size: about 360,000 compounds; about 3,700 (1%) were called active. Roughly 2% stayed inconclusive and do not appear here.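 How the source made its calls: active means normalized GFP-positive differentiation at or above the plate's own cutoff, the solvent-only control mean plus 3 SD; inconclusive means no clear call, values can overlap the other calls; inactive means the rest.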 Shown is part of a subset that was picked to be rich in actives.

assay: HoxA9-arrested leukemia cell differentiation promoters – flow cytometry, MLPCN library, primary screen (AID 624256); conditions: ER-HoxA9 myeloid progenitors, lysozyme-GFP differentiation, at 10 µM; GFP+ MAC1+ double positive: measured here: differentiation confirmed by MAC1 staining, stronger effect = higher value; normalized GFP-positive differentiation: stronger effect = higher value;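 on GFP+ MAC1+ double positive: cells exposed to compound for four days before flow analysis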;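 on normalized GFP-positive differentiation: cells exposed to compound for four days before flow analysis; 0% = DMSO wells and 100% = fulvestrant positive control at 5 µM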

Row | Structure (SMILES) | GFP+ MAC1+ double positive [%] | outcome | normalized GFP-positive differentiation
1 | O=C(N[C@H]1CC[C@H](CC(=O)N2CCCCC2)O[C@@H]1CO)c1cccc(F)c1 | 1.6 | inactive | –
2 | CCOC1=C2[C@@H](CN(S(=O)(=O)c3ccc(C)cc3)[C@H]2c2ccccc2F)[C@H]2C(=O)N(Cc3ccccc3)C(=O)[C@H]2C1 | 1.5 | inactive | –
3 | CCNC(=O)c1cc2c(c(-c3cccc(-c4cncnc4)c3)n1)[C@H](CCO)N(C(C)=O)C2 | 0.5 | inactive | –
4 | O=C(CN1CCN(c2ccc(Cl)cc2)CC1)c1ccccc1 | 0.3 | inactive | –
5 | CC1(C(=O)NS(=O)(=O)c2ccc(C#N)cc2)CCN1C(=O)CC1CCCC1 (centres undefined) | 0.6 | inactive | –
6 | O=C(Cc1ccccc1)Nc1ccc(C(=O)Nc2ccccc2C(=O)O)cc1 | 1.7 | inactive | –
7 | CCCc1nc2ccccc2n1C(C)C(=O)NC(C)(C)C (centres undefined) | 3.7 | inactive | –
8 | Cc1cccc(-n2c(SCC(=O)Nc3cccc(S(=O)(=O)NC4=NCCCCC4)c3)nc3ccccc3c2=O)c1C | 2.9 | – | 30% (active)
9 | CNc1nc(=O)n(C2CCCO2)cc1C (centres undefined) | 23.7 | – | 172% (active)
10 | COC(=O)[C@]12CCCCC=C1N(Cc1ccccc1)C(=O)[C@H](CC(=O)NCc1ccc(C)o1)C2 | 1.2 | inactive | –
11 | Cc1ccc(C2=CSC3=NS(=O)(=O)CCN23)cc1C | 4.9 | – | 25% (active)
12 | N#C/C(=C/c1ccc(N2CCCCC2)o1)C(=O)NCCc1c[nH]c2ccccc12 | 3.1 | – | 118% (active)
13 | Cc1ccc(NC(=O)C(C)OC(=O)C2CC3CCCC(C2)C3=O)cc1S(=O)(=O)N1CCOCC1 (centres undefined) | 0.8 | inactive | –
14 | CCOc1ccc(-c2noc(CCC(=O)NC3CCCC3)n2)cc1OC | 0.3 | inactive | –
15 | COc1ccc(S(=O)(=O)N2CCOCC2)cc1C(=O)NC1CCCCC1 | 0.6 | inactive | –
16 | CSCCC(NS(=O)(=O)/C=C/c1ccccc1)C(=O)N1CCC(C)CC1 (centres undefined) | 1 | inactive | –
17 | O=C(/C=C/c1ccc(OCc2c(F)cccc2Cl)cc1)N1CCOCC1 | 32 | – | 144% (active)
18 | O=S(=O)(Nc1cc(Cl)ccc1N1CCOCC1)c1ccccc1Cl | 0.3 | inactive | –
19 | O=C(C(=O)N1CCC(c2ccccc2)CC1)c1ccccc1 | 2.1 | inactive | –
20 | O=C(Nc1ccccc1N1CCOCC1)c1ccncc1 | 1.1 | inactive | –
21 | Cc1cc2oc3ccc(NCCC4CCCN4C)cc3c(=O)c2cc1C (centres undefined) | 6.6 | – | 73.2% (active)

Row | Structure (SMILES) | GFP+ MAC1+ double positive [%] | outcome | normalized GFP-positive differentiation
22 | O[C@@H]1C[C@H](c2ccccc2)N(Cc2cccs2)C[C@H]1n1cc(C2CC2)nn1 | 0.6 | inactive | –
23 | CC(C)OC(=O)c1ccc(NCc2cc(O)ccc2O)cc1Cl | 7.3 | – | 354% (active)
24 | Cc1cc(NC(=O)CCN2CCN(Cc3ccccc3)CC2)ccc1Br | 0.5 | inactive | –
25 | Cc1cc(C)nc(SCc2nnc(SCC(=O)OC3CCCCC3)o2)n1 | 1.3 | inactive | –
26 | Cc1ccc(Cc2c(-c3ccco3)nc3ccc(Cl)cn23)cc1 | 0.7 | inactive | –
27 | CC(=O)C1=C(C)NC(C)=C(C(C)=O)C1c1cn(-c2ccccc2)nc1-c1cccs1 | 0.7 | inactive | –
28 | COc1ccc(-c2cc3c(c4c2ccn4C)C2CCC3C2)cn1 (centres undefined) | 1.4 | inactive | –
29 | CCc1ccc([C@@H]2CC(=O)[C@@H]3CN(S(=O)(=O)c4ccc(C)cc4)[C@H](c4ccc(Cl)cc4)C[C@@H]3N2S(=O)(=O)c2ccc(C)cc2)cc1 | 1.2 | inactive | –
30 | CCOC(=O)c1cc(-c2nnc(-c3cc(OC)c(OC)c(OC)c3)o2)c(C)nc1C | 0.3 | inactive | –
31 | Cc1ccc(NC(=O)c2ccc(S(=O)(=O)NCC3CCCO3)cc2)cc1C (centres undefined) | 0.8 | inactive | –
32 | O=C1NC[C@H](CCCCN2C[C@H](Cc3ccccc3)N(Cc3ccccc3)C(=O)C2=O)N(CCc2ccc(O)cc2)C1=O | 1 | inactive | –
33 | CCCCCCCNC(=O)C1(CC2CC(c3cccc(Br)c3)=NO2)CCN(C(=O)c2cc(OCC)c(OCC)c(OCC)c2)CC1 (centres undefined) | 7.1 | – | 26.1% (active)
34 | Cc1sc2ccccc2c1CNC[C@H]1O[C@@H](n2ccc(=O)[nH]c2=O)[C@H](O)[C@@H]1O | 1.3 | inactive | –
35 | COc1cc(N2CCCC2)c(OC)cc1/C=C(/C#N)c1cccc(Br)c1 | 15 | – | 258% (active)
36 | COc1ccc(NC(=O)/C(C#N)=C\c2cc(OC)c(OCc3ccc(C(=O)O)cc3)cc2Br)cc1 | 0.2 | inactive | –
37 | Cc1ccc(Cc2c(-c3ccc(Cl)cc3)nc3c4ccccc4ccn23)cc1 | 0.4 | inactive | –
38 | Cc1nccn1-c1ccc(NC(=O)[C@H]2O[C@@H](n3ccc(=O)[nH]c3=O)[C@H](O)[C@@H]2O)cc1 | 1.7 | inactive | –
39 | CCOc1ccc(CCN2C(=S)N([C@@H](CC(C)C)CN3CCC[C@@H]3CN3C(=S)NC[C@@H]3Cc3ccc(O)cc3)C[C@@H]2Cc2ccc(O)cc2)cc1 | 0.7 | inactive | –
40 | Cc1ccc(COc2ccc(/C=N/NC(=O)CN3CCCCC3)cc2)cc1 | 0.2 | inactive | –
41 | Cc1cnc(C(=O)N2CCCC(N3CCN(c4ccccc4F)CC3)C2)cn1 (centres undefined) | 6.8 | inactive | –
42 | NCCCCC(C(=O)O)N(C(=O)OCc1ccccc1)C(=O)OCc1ccccc1 (centres undefined) | 0.9 | inactive | –
